Measured values: PubChem BioAssay AID1835 (Johns Hopkins Ion Channel Center, 2009)
Screen size: about 2,400 compounds; about 750 (31%) were called active. The list shows a part of the results. Unmarked numbers belong to inactive results.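 Rule for the calls: active = median signal gain over dofetilide-blocked control wells reaching their mean plus 3 SD, so readout 1 at least 0; inactive = the rest.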

The compounds below were run against Voltage-gated inwardly rectifying potassium channel KCNH2 (Homo sapiens) (UniProt Q12809) (assay: modulators restoring hERG flux under dofetilide – cell-based, thallium flux, duplicate retest, dofetilide IC70, confirmation (AID 1835)). Conditions: hERG cell line, FluxOR thallium flux, dofetilide-blocked; at 10 µM; hits give high values.
Voltage-gated inwardly rectifying potassium channel KCNH2 (Homo sapiens), sequence (Q12809 whole entry, looked up): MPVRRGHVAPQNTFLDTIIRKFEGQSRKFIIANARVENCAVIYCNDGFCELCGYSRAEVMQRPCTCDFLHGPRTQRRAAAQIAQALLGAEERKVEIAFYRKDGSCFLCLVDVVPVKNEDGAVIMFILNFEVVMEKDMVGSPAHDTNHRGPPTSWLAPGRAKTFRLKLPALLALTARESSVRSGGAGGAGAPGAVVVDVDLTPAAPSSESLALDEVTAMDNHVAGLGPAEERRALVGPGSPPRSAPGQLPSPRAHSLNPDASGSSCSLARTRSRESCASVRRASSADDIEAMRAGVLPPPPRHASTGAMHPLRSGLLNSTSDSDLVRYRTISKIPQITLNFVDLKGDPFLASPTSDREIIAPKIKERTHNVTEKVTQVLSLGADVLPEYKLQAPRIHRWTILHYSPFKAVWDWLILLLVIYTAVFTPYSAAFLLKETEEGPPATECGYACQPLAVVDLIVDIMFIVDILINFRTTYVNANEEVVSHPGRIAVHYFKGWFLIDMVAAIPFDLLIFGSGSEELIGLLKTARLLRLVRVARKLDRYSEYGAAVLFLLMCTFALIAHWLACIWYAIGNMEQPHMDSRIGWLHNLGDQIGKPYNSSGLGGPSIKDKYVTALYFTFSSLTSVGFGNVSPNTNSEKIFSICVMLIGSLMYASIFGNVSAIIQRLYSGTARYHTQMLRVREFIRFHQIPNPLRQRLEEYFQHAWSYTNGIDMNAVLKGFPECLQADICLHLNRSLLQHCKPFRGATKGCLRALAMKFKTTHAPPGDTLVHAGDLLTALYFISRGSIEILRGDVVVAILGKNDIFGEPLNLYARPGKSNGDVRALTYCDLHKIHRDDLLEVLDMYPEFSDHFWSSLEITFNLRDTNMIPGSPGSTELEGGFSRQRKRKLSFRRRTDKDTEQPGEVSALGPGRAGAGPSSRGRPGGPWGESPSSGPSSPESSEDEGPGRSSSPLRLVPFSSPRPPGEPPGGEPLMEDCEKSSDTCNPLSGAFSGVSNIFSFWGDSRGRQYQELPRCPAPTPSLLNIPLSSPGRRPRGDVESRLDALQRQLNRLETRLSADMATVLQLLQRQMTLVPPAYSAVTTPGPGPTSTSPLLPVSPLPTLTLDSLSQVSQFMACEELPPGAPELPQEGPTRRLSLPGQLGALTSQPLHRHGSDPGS

SMILES	activity increase over dofetilide control, less the hit threshold
Cc1noc(C)c1-c1nnc(-c2ccc(C(F)(F)F)cc2)o1	-11%
O=C(NC(=S)Nc1nc(-c2ccc([N+](=O)[O-])cc2)cs1)c1ccco1	16% (active)
CC(=O)Cn1c(=O)c2c(nc3n2CCCN3Cc2ccccc2)n(C)c1=O	-13%
CCCCn1c(N)c(C(=S)NC(=O)CC(C)(C)C)c(=O)n(C)c1=O	-3%
O=c1c2ccccc2[nH]c(=S)n1CCC1=CCCCC1	11% (active)
O=C(NC(=S)Nc1nc2ccccc2s1)c1ccco1	-3%
Nc1ccc2oc(-c3ccccc3Cl)cc(=O)c2c1O	-3%
COc1ccccc1C(=O)NC(=S)NNC(=O)c1sc2ccccc2c1Cl	-18%
Cn1cc([N+](=O)[O-])c(C(=O)NCc2cc3cc(Cl)ccc3[nH]2)n1	-12%
C/C(=N\N1CCN(C2c3ccccc3-c3ccccc32)CC1)c1ccncc1	-18%
CC(=O)NC1C(Oc2ccccc2C)OC(CO)C(O)C1O (stereo unspecified)	-10%
O=C(COc1ccc2c3c(c(=O)oc2c1)CCC3)N[C@@H](Cc1ccccc1)C(=O)O	9% (active)
CN(C(=S)NC(=O)c1ccc(Cl)cc1)C1CCCCC1	-3%
CC(=O)Nc1ccc(S(=O)(=O)N2CCC(NC(=O)c3ccccc3)CC2)cc1	-17%
CC(=O)N1CCCc2cc(S(=O)(=O)NCc3ccc(C)cc3)ccc21	-1%
O=C(O)c1cccc(C(=O)Nc2cccc(NC(=O)C3CCCO3)c2)c1 (stereo unspecified)	-14%
O=C(CSCc1cnn(-c2ccccc2)c1-n1cccc1)NCc1cccnc1	-22%
Cc1ccc(NC(=S)NC(=O)c2ccc(-c3ccccc3)cc2)cc1	-2%
COc1ccc(-c2c(C#N)c(SCC(=O)c3cc4ccccc4oc3=O)nc(C)c2C(=O)Nc2ccccc2)cc1	-13%
O=C(COC(=O)c1ccc(Br)o1)NC1CCCCC1	-6%
CN1N=C(C(=O)N2CCc3c([nH]c4ccccc34)C2c2c(F)cccc2Cl)CCC1=O (stereo unspecified)	-13%
O=C(N/N=C/c1ccsc1)C1CC1	-4%
Cc1cc(C(=O)NCc2ccc(S(N)(=O)=O)cc2)ccc1[N+](=O)[O-]	-15%
Cc1ccc(C(=O)NC(=S)N(C)C2CCCCC2)cc1Br	-5%
Cc1nc2c(C(=O)NCc3cccs3)cnn2c(C)c1Cc1ccccc1	-12%
Cc1cc(=O)oc2c3c(cc(OCC(=O)N[C@@H](Cc4ccccc4)C(=O)O)c12)OC(C)(C)CC3	-3%

SMILES	activity increase over dofetilide control, less the hit threshold
CCc1nnc(NC(=O)CSc2nc(-c3ccccc3)cc(-c3ccc(OC)cc3)c2C#N)s1	11% (active)
CC(=O)c1ccc(S(=O)(=O)NCc2ccc(C(=O)N(C)CC(=O)Nc3cccc(F)c3)cc2)cc1	2% (active)
CNC(=O)NC(=O)C(C)N1CCN(C/C=C/c2ccccc2)CC1 (stereo unspecified)	-16%
Cc1cccc(C(=O)CC(=O)c2cc(Cl)ccc2O)c1	-7%
CCO/C=C1\N=C(c2ccc(F)cc2)OC1=O	-5%
CN(C)CCCN=C(NO)c1ccc(Cl)cc1Cl	4% (active)
C=CCn1c(=S)[nH]c2scc(-c3cccs3)c2c1=O	90% (active)
Cc1ccc(O)c(C(=O)CC(=O)c2ccc(Cl)cc2)c1	-2%
O=C(O)c1ccc(S(=O)(=O)/N=C2\C=C(Nc3ccccc3F)C(=O)c3ccccc32)cc1	4% (active)
CCN1C(=O)/C(=C/N2CCc3ccccc32)SC1=S	-9%
CCn1cc(CCC(=O)NCc2cccc(OC)c2OC)c2ccccc21	-12%
Cc1cc(C)c(NC(=O)C2CC3CCC2C3)c(C)c1 (stereo unspecified)	-5%
O=C1NC(=O)C2(COC(c3cccc([N+](=O)[O-])c3)OC2)S1 (stereo unspecified)	-12%
CN(Cc1cnn(C)c1)C(=O)C1CCC(=O)N(Cc2cccc(C(F)(F)F)c2)C1 (stereo unspecified)	-10%
C=CCc1cccc(C2Nc3ccccc3C(=O)N2O)c1O (stereo unspecified)	1% (active)
CN1C(=O)NC(c2cccc([N+](=O)[O-])c2)C2=C1CC(C)(C)CC2=O (stereo unspecified)	-14%
Cc1cc(C(F)(F)F)c2sc(N)nc2n1	-11%
CCN(CC)CCOC(=O)C(c1ccccc1)c1ccccc1	-6%
Nc1nc2c(s1)CCCCCCCCCC2	-11%
Cc1[nH]n(-c2ccccc2)c(=O)c1N=Nc1ccc(C(N)=O)cc1	-23%
O=C(c1csc(Nc2ccccc2Cl)n1)N1CCCC1	6% (active)
O=C(Cn1cncn1)c1ccccc1Br	-24%
CCCCNC(=O)c1onc(CSc2nc3ccccc3[nH]2)c1C(=O)NCCCC	-12%
O=c1cc(-c2ccccc2)cc(-c2ccccc2)n1O	22% (active)
O=C(NC(=S)NCc1ccc(-c2nc3ccccc3s2)cc1)c1ccco1	-2%
CCc1nnc(NC(=O)COc2ccc([N+](=O)[O-])cc2)s1	-11%

SMILES	activity increase over dofetilide control, less the hit threshold
Cc1ccccc1NC(=S)NC(=O)c1cc(-c2ccccc2)nc2ccccc12	27% (active)
c1ccc2oc(-c3nn4c(Cn5cnc6ccccc65)nnc4s3)cc2c1	-12%
CCC1(c2ccc(Cl)cc2)NC(=S)N(c2ccc(C)cc2)N1 (stereo unspecified)	66% (active)
CC(=O)c1n[nH]nc1NC(=O)c1ccccc1	-1%
Cc1cc(NC(=O)/C(C#N)=C/c2ccco2)n(-c2ccccc2)n1	-12%
O=C(Nc1cccc2[nH]ncc12)c1ccc(F)cc1	-7%
O=C(Nc1cccc(N=Cc2cc(Cl)cc(Br)c2O)c1)c1ccco1	6% (active)
COc1ccc(Cc2c(O)nc(SCC(=O)NC(C)(C)C)[nH]c2=O)cc1	-17%
Cc1ccc(C(C)C)cc1OCC(=O)Nc1ccc(N2CCCCC2)cc1	-11%
Oc1c(Cl)cc(Cl)cc1/C=N/c1ncn[nH]1	15% (active)
Cn1nc(C(=O)Nc2ccc3c(c2)OCO3)c2ccccc2c1=O	-16%
CCOC(=O)C(=CNc1ccc(N2CCOCC2)cc1)C(=O)OCC	0%
O=[N+]([O-])c1ccc(Cl)c(/C=N/Nc2nc(N3CCOCC3)nc(N3CCOCC3)n2)c1	-18%
CCOC(=O)c1nnn(CC(=O)Nc2ccccc2OC)c1C(=O)OCC	-3%
Cc1cc([N+](=O)[O-])ccc1-c1ccc(C2Nc3ccccc3C(=O)N2O)o1 (stereo unspecified)	7% (active)
S=c1[nH]cnc2scc(-c3ccc(Br)cc3)c12	33% (active)
COc1ccc(OC)c(NC(=O)C(=S)NC2CCCCC2)c1	-2%
CCSc1nnc(NC(=O)Cn2cnc3c2c(=O)n(C)c(=O)n3C)s1	-22%
CC(C)(C)NC(=O)C(=O)NNC(=O)COc1ccc(Br)cc1	33% (active)
Cc1ccc2nsnc2c1S(=O)(=O)Nc1cccc2nsnc12	8% (active)
CCCCCCc1c(O)nc(SCC(=O)O)[nH]c1=O	-16%
O=C(N/N=C/c1cccs1)C(=O)Nc1cccc(Cl)c1	-6%
Nn1c(SCC(=O)Nc2ccccc2F)nnc1C1CCCCC1	-10%
O=C(NC(=S)Nc1ccccc1N1CCCC1)c1ccco1	4% (active)
CCCOc1ccc(C2NC(=S)NC(c3ccccc3)=C2C(=O)Nc2ccc(C)cc2)cc1OC (stereo unspecified)	-5%
O=S(=O)(c1ccc(F)c(F)c1)N1CCN(c2ncccn2)CC1	-9%

SMILES	activity increase over dofetilide control, less the hit threshold
N#Cc1cccc(N=c2ssnc2Cl)c1	-32%
C/C(=N\NC(=S)Nc1c(C)cccc1C)c1cc2ccccc2o1	-5%
O=C(Nc1nc2c(F)cc(F)cc2s1)C1COc2ccccc2O1 (stereo unspecified)	-6%
Oc1ccc(/C=N/Nc2nccnc2Cl)c(O)c1	8% (active)
COc1ccc(/C=C/C(=O)Nc2ccccc2C(=O)O)cc1	5% (active)
CC(C)[C@H](NC(=O)c1ccco1)C(=O)OCC(=O)Nc1cccc(F)c1	-12%
O=c1c2cc(Br)ccc2nc(-c2ccc([N+](=O)[O-])cc2)n1O	47% (active)
CC(Oc1ccc(Br)cc1Br)C(=O)Nc1cccnc1 (stereo unspecified)	9% (active)
CCCNc1c(NS(=O)(=O)c2cccc(C#N)c2)c(=O)oc2ccccc12	-6%
Cc1ccc(NC(=O)c2ccc(CNS(=O)(=O)c3cccc(C(F)(F)F)c3)cc2)cc1	-1%
c1ccc(Cn2ncc3c(N4CCN(C(c5ccccc5)c5ccccc5)CC4)ncnc32)cc1	-7%
Cc1nn(C)c(C(=O)NC(=S)Nc2ccc([N+](=O)[O-])cc2)c1Cl	18% (active)
COc1ccc(C(CC(=O)N2CCOCC2)c2c(O)cc(OC)cc2OC)cc1 (stereo unspecified)	-13%
CN(CC(=O)Nc1ccc(Cl)cc1)C(=O)c1cccc(S(=O)(=O)NCc2ccccc2)c1	-18%
O=C(NC(=S)NCc1ccccc1)c1cccs1	23% (active)
Cc1cc(C(=O)NCCN2C(=O)S/C(=C\c3cccs3)C2=O)ccc1[N+](=O)[O-]	-1%
Oc1ccc(Br)cc1-c1n[nH]c(=S)n1Cc1ccccc1	-17%
Fc1cccc(/C=N/Nc2ccc3ccccc3n2)c1	-7%
O=C(c1cccc2c1-c1ccccc1C2)N1CCCCC1	-17%
CCCCNC1=CC(=O)C(=O)c2ccccc21	-9%
Oc1c(Br)cc(Br)cc1C=Nc1ccc2[nH]ncc2c1	-2%
COc1ccc(C(=O)NC(=S)N(Cc2ccccc2)Cc2ccccc2)cc1	43% (active)
COc1ccc(-c2nc3ccc(C(=O)NCC(OC)OC)cc3nc2-c2ccc(OC)c(OC)c2)cc1OC	-14%
